PubChem BioAssay (NCI)
The panel holds about 79,000 compounds, 15% with a hit somewhere; the sample as a whole holds those more often. Values without a mark were called inactive. Activity calls are given as the source filed them. Rule as the data show it: active = growth inhibition above about 70%; inactive = the rest.

How the values were obtained:
[1] = NCI Yeast Anticancer Drug Screen. Data for the rad50 strain (AID 155);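 also: 0% = growth of vehicle-only cultures of the same strain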; settings: S. cerevisiae rad50 strain growth inhibition; at 50.0 µM; hits give high values
Outline: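 Vehicle-treated cultures provide the reference for the growth inhibition reported for compound-exposed, repair-deficient yeast.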

[2] = NCI Yeast Anticancer Drug Screen. Data for the mec2-1 strain (AID 157); settings: S. cerevisiae mec2-1 strain, at 50.0 µM, hits give high values
Outline: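 Each compound was tested on mec2-1 yeast, a strain altered in DNA damage repair or cell cycle control. Growth inhibition is reported relative to vehicle.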

[3] = NCI Yeast Anticancer Drug Screen. Data for the sgs1 mgt1 strain (AID 161);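 also: 0% = growth of cultures given vehicle only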; settings: S. cerevisiae sgs1 mgt1 strain, at 50.0 µM, hits give high values
Outline: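 Genetically altered yeast, compound exposure, growth inhibition relative to vehicle.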

[4] = NCI Yeast Anticancer Drug Screen. Data for the cln2 rad14 strain (AID 165);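 also: 0% = growth equal to vehicle treated cultures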; settings: S. cerevisiae cln2 rad14 strain, at 50.0 µM, hits give high values
Outline: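 Test compounds were added to cln2 rad14 yeast cultures; inhibition of growth was then determined by comparison with vehicle treatment.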

[5] = NCI Yeast Anticancer Drug Screen. Data for the bub3 strain (AID 167); settings: S. cerevisiae bub3 mutant strain, at 50.0 µM, hits give high values
Outline: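 Mutant yeast screening strain plus compound; vehicle-treated cultures serve as the 0% inhibition reference.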

[6] = NCI Yeast Anticancer Drug Screen. Data for the mlh1 rad18 strain (AID 175); settings: S. cerevisiae mlh1 rad18 strain growth inhibition; at 50.0 µM; hits give high values
Outline: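 Inhibition values reflect reduced growth of mutant yeast versus vehicle-treated controls following compound exposure; the mutations affect DNA damage repair.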

| Compound | growth inhibition [1] | growth inhibition [2] | growth inhibition [3] | growth inhibition [4] | growth inhibition [5] | growth inhibition [6] |
| --- | --- | --- | --- | --- | --- | --- |
| CCCCC[As](=O)(O)O | 12.2% | -6.4% | 1.2% | -5.6% | 4.3% | 7.95% |
| O=[As](O)(O)c1ccc(N=Nc2ccc([As](=O)(O)O)cc2)cc1 | -0.35% | 11.1% | -15.9% | 6.8% | -22.5% | -16.6% |
| CP(C)(=S)P(C)(C)=S | 10.8% | 6.05% | 14.6% | -9.1% | 3.05% | -18.5% |
| Nc1nn[nH]n1 (tested in a mixture with another compound) | -4.65% | 1.45% | -3.7% | -27.1% | 0.05% | -3.05% |
| O=C1c2ccccc2OP(=O)(OCC(F)(F)F)OC1(C(F)(F)F)C(F)(F)F (configuration not stated) | -21.4% | -54.7% | -15.2% | -65.5% | -41.5% | -22.8% |
| C1=C(c2ccccc2)CCN(C2(c3ccccc3)CCCCC2)C1 | -5.6% | 0.75% | -4.2% | -33.5% | 16.5% | 9.35% |
| C=CCN1CN(c2ccccc2)C2(CCN(CCCC3(c4ccc(F)cc4)OCCO3)CC2)C1=O | -18.1% | -7.55% | 1.4% | 0.4% | 0.7% | -13.8% |
| O=C(O)c1cc(Cl)nc(Cl)c1 | -2.1% | 22% | 2.05% | -26.2% | 17.4% | -14.8% |
| c1ccc2c(c1)sc1ccccc12 | 15.5% | -13.7% | 16.9% | -29.4% | -8.6% | 15.2% |
| CC1(C)N=C(N)N=C(N)N1c1ccc(OCCCOc2ccc(S(=O)(=O)F)cc2)cc1 | 35.1% | 72.8% (active) | 89.1% (active) | -7.65% | 31.5% | 84.5% (active) |
| O=C(O)c1ccccc1N(CCO)CCCl | -11.2% | -10.4% | -31.4% | 21.6% | -14% | -22.8% |
| CCC(C)(C)C(=O)Nc1cccc(OC(=O)NC)c1 | 2.1% | -9.1% | 9.85% | -3.35% | 13.2% | -16.9% |
| [CH-]=C([CH2-])C.[Ni][Br].c1ccc([PH+](c2ccccc2)c2ccccc2)cc1 | 35.5% | 2.9% | 26.6% | -8.85% | -4.6% | -1.75% |
| C[N+](C)(C)CC1CCC/C1=N/O (configuration not stated) | 44.8% | 13.4% | -0.5% | 9.95% | 26.8% | 34.9% |
| CC1(C)N=C(N)N=C(N)N1c1ccc(CCCCc2cc(Cl)ccc2S(=O)(=O)F)c(Cl)c1 | 99.3% (active) | 99.7% (active) | 99.5% (active) | 98.4% (active) | 98.5% (active) | 99.6% (active) |
| CN(C)C1=C(N2CC2)C(=O)C(N(C)C)=C(N2CC2)C1=O | 17.2% | 9.9% | 14.6% | 9.3% | 1% | 23.7% |
| CCC(CC)C(=O)Cl | -3.8% | -4.6% | -33.2% | -13.1% | -1.35% | -22.9% |
| CCCCC1(CCO)C(=O)NC(=O)NC1=O | -12.1% | -2.65% | -5.7% | -19.1% | 28.4% | -20.6% |
| [N-]=[N+]=NC12CC3CC(CC(C3)C1)C2 | -9.7% | -6% | -7.45% | -9.35% | -25.6% | -20.2% |

| Compound | growth inhibition [1] | growth inhibition [2] | growth inhibition [3] | growth inhibition [4] | growth inhibition [5] | growth inhibition [6] |
| --- | --- | --- | --- | --- | --- | --- |
| NCC(O)CSP(=O)(O)O (configuration not stated) | -10.9% | -9.85% | -18.9% | 24.5% | -3.8% | -0.6% |
| CC(C)(C)N1COC2CCCCC21 (configuration not stated) | 17.4% | -3.2% | 4.65% | -4.25% | 16.4% | 14.6% |
| CN1CN(c2ccccc2)C2(CCN(CCC3Oc4ccccc4O3)CC2)C1=O | -22.4% | 6.45% | -0.4% | -1.2% | -1.35% | 3.35% |
| CN(C)CCNC(=O)c1cccc(COC(=O)N(CCCl)CCCl)c1[N+](=O)[O-] | 9.55% | -2.4% | 15.8% | 10.1% | -9.45% | 9.7% |
| CCCCCCCCCCCCP(=O)(O)OCC(N)C(=O)O (configuration not stated) | -0.9% | -21.6% | 1.5% | -7.1% | -12.8% | -17.9% |
| N/C(=N\NS(=O)(=O)c1ccccc1)N[N+](=O)[O-] | -3.1% | 21.7% | 7.05% | -8.55% | 24.2% | 7.25% |
| Clc1cccc(Cl)c1CBr | 23.1% | -19.1% | 19.3% | 15.8% | 15.3% | 10.1% |
| Cc1ccc(N=C(C(c2ccccc2)c2ccccc2)N(CCCl)CCCl)cc1 | 24.2% | 3.45% | 19.9% | 13.3% | 18.1% | 24.1% |
| COC(=O)[C@H]1[C@H]2CCOC1(c1cc(OC)c(OC)c(OC)c1)c1cc3c(cc1[C@H]2O)OCO3 | -5.55% | -63% | -21.6% | -14.3% | -38% | -0.6% |
| CN1CCCC(O)(C(=O)c2ccccc2)C1 (configuration not stated) | 4.15% | -15.2% | 0.7% | -16% | -9.35% | 12.9% |
| CC(=O)CC(C)=O.CC(=O)CC(C)=O.CC(=O)CC(C)=O.[Tb] | -0.8% | -7.7% | -3.95% | 26.8% | -2.95% | -19.8% |
| O=C(Cc1nc2ccccc2c(=O)n1-c1c(Cl)cccc1Cl)c1ccncc1 | 2.45% | 7.95% | 7.1% | -25.6% | -2.95% | 18.9% |
| Cc1cc[n+](CCc2ccccc2)cc1 | 7.95% | 15.1% | 15.2% | -8.35% | 8.75% | 9.6% |
| Cc1cc(Nc2ccc(N(CCCl)CCCl)cc2)c(C)cc1O | 31.7% | 10% | 5.75% | -5.85% | -4.15% | 6.8% |
| O=C(Nc1ccccc1F)C(Cl)(Cl)Cl | 6.55% | -5.2% | 9.3% | -5% | 16.7% | 26.2% |
| NC(=O)c1cc([N+](=O)[O-])c([N+](=O)[O-])cc1N(CCCl)CCCl | 14.4% | 8.95% | 27.2% | 0.4% | -3.8% | 13.3% |
| ClCc1cccnc1 | 16.9% | -2.35% | 5.25% | 18.1% | 3.6% | 31.7% |
| CN(N)/N=N/c1nc[nH]c1[N+](=O)[O-] | -11.9% | -24.6% | -2.6% | 4.85% | -12.1% | -3.4% |
